In the library only some 11% were active in any assay of this set; here they are far more common.
Pf growth 48h – P. falciparum growth inhibition at 48 hours (one generation); P. falciparum luciferase growth in erythrocytes, 48 h; Potency, µM (top dose mostly 28.7 µM), most hits filed as inhibitors; hit rate 5.9% among 310,000; AID 504832
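Erythrocytes infected with P. falciparum carrying an integrated firefly luciferase reporter (2% hematocrit, 0.1% parasitemia final) were exposed to compounds in RPMI 1640 with 0.5% Albumax at 37 C, 5% CO2. Growth inhibition was scored as reduced luminescence.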
AMA1 RON2 block – AMA1-RON2 (P. falciparum) interaction inhibition; AlphaScreen AMA1-biotinylated RON2 peptide binding; Potency, µM (titrated, usually from 58.2 µM), most hits filed as inhibitors; hit rate 0.2% among 360,000; AID 720542; further: nearly all actives have a fitted effect of over 45% in size
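AMA1 (3D7) with his tag at 25 nM final met compounds first, then biotinylated RON2 peptide at 25 nM; detection used donor plus acceptor beads, 10 µg/mL apiece, read by AlphaScreen after 30 min at room temperature.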
Pf growth 96h – P. falciparum growth inhibition at 96 hours; Potency, µM (highest dose often 28.7 µM), actives largely listed as inhibitors; P. falciparum luciferase reporter growth, 96 h; hit rate 6.9% among 320,000
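Two-generation exposure (96 h) targets delayed-death phenotype. Reporter parasites carrying integrated firefly luciferase, in red cells at 2% hematocrit and 0.05% parasitemia final, kept at 37 C, 5% CO2; luminescence loss indicates inhibition.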
HCV inh – inhibitors of hepatitis C virus infection | AID 651820 | hit rate 3.4% among 340,000 | Potency, µM (doses to about 41.8 µM), most hits filed as inhibitors | Huh7.5.1 HCVcc-Cre infection, luciferase reporter, 44 h
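Antiviral activity was scored by luciferase reporter output from cells infected with HCVcc-Cre (~0.5 moi) in presence of compound, 44 h infection period, cells seeded 1,000/well 4 h prior.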
Numbers stand for hits; - = inactive; ? = inconclusive; . = no result given; ! = a repeat was not active; [ ] = remark or other dose. The call rests on the fitted dose curve; in most records, active means well fitted curve in the direction sought with a large enough effect; inconclusive means small, poorly fitted or top-dose-only effect, or another doubt; inactive means no such curve, though single readings can be large; an effect the other way counts as inactive or inconclusive.

SMILES | Pf growth 48h | AMA1 RON2 block | Pf growth 96h | HCV inh
COc1cc(C(CCN2CCOCC2)c2c(OC)cc(OC)c3c2OC(=O)CC3c2ccc(N(C)C)cc2)cc(OC)c1OC (stereo unspecified) | ? | 20µM | ? | -
O=C(NC1CC1)c1cc2c(s1)-c1ccccc1OC2 | . | - | 13µM | 11µM
Cc1c(NC(=O)OCCNC(=O)COc2c(Cl)cccc2Cl)sc(=S)n1C | ? | - | 9.3µM | -
COc1ccc(/C=C2\SC(=S)N(Cc3cccnc3)C2=O)cc1C | ? | - | ? | -
CCCNc1nc2nc3ccccn3c(=O)c2cc1C(=O)NCCN1CCOCC1 | 15µM | - | - | -
COc1ccccc1Cc1c(C2CCCCC2)nc2cc(C)c(Br)c(C)n12 | . | - | . | .
CCCSc1nsc(NC(=O)CC)n1 | - | - | 8.28µM | -
Cc1cc(OC2CCCCC2)nc(NCc2ccccc2)n1 | ? | - | 5.2µM | -
O=C(N/N=C/c1cc2ccccc2nc1Cl)[C@H]1C[C@@H]1c1ccccc1 | 2.6µM | -[2.32 µM] | 1.7µM | ?
CCCn1c(SCC(=O)Nc2ccccc2N2CCCCC2)nc2c1c(=O)n(C)c(=O)n2C | ? | - | - | 10µM!
CCOc1cc(N)c(Cl)cc1C(=O)NCC1CN(Cc2ccc(F)cc2)CCO1 (stereo unspecified) | 7.6µM | - | 6µM | ?
CCc1nc(SCC(=O)NCCc2ccccc2)c2c(=O)n(C)c(=O)n(C)c2n1 | - | - | - | -
CCCCNC(=O)CS(=O)Cc1nc(-c2cccc(C)c2)oc1C (stereo unspecified) | . | - | 0.1µM | -
O=C(NN=Cc1c(O)ccc2ccccc12)c1ccc2c(c1)OCO2 | . | - | . | 5µM
COC(=O)c1ccc(NC(=O)c2ccccc2-c2ccccc2C(=O)O)cc1 | - | - | - | -
Cc1ccccc1CSc1nnc(-c2ccncc2)n1C | - | - | - | -
Clc1ccccc1N1CCN(Cc2ccco2)CC1 | - | - | - | -
CC(=O)Nc1ccc(S(=O)(=O)Nc2cccc(-n3c(C)nc4ccccc4c3=O)c2)cc1 | ? | - | - | -
Cc1cccc(C)c1NC(=O)C1(C)CN(S(C)(=O)=O)CC(=O)N1Cc1ccco1 (stereo unspecified) | . | - | . | .
Cc1ccc(-n2c(Cc3cccn3C)nnc2SCC(N)=O)cc1 | - | - | - | -
CCOc1cc(CNC2CCCC2)cc(Cl)c1OCc1ccccc1 | 13µM | - | ? | 13µM
COc1ccc2[nH]c(=O)c(CN(CCN3CCCC3)C(=O)Nc3ccccc3Cl)cc2c1 | ? | - | - | -
COc1cccc(-n2c(C)c3c(OC)cccc(=O)c3c2C)c1 | 4.1µM | ? | ? | -
CCOC(=O)c1ccc(NC(=O)CN2CCN(C(=O)c3ccco3)CC2)cc1 | 9.28µM | - | - | -
Cc1cccc(C)c1NC(=O)CSc1nc(-c2ccco2)cc(C(F)(F)F)n1 | ? | - | - | ?
SMILES | Pf growth 48h | AMA1 RON2 block | Pf growth 96h | HCV inh
COc1ccc(S(=O)(=O)N2CCOCC2)cc1C(=O)NCC(c1ccco1)N1CCCC1 (stereo unspecified) | - | - | - | -
COc1ccc(CN(C)C(=O)c2cccc(C(=O)N(C)Cc3ccc(OC)cc3)c2)cc1 | ? | - | ? | 11.2µM
Cc1ccc(Oc2ncccc2C(=O)NCC(=O)O)cc1 | - | - | - | -
O=C(NCCC1CCCCN1S(=O)(=O)c1ccc(F)cc1)C(=O)NCC1CCCO1 (stereo unspecified) | - | - | - | -
COC(=O)C(C)N(C(=O)c1cccc2ccccc12)c1c(C)cccc1C (stereo unspecified) | 14.7µM | - | . | ?
Cc1ccccc1C(=O)OCC(=O)Nc1cccc(S(=O)(=O)N2CCCCC2)c1 | . | - | . | .
Cn1c(SCC(=O)Nc2sccc2C#N)nnc1C1CC1 | . | - | . | -
O=C(NCCCn1ccnc1)Nc1cccc(Cl)c1 | - | 25.1µM | - | -
Cc1ccc(NC(=O)COC(=O)c2c(-c3ccccc3)noc2C)c(C)c1 | - | - | - | -
Cc1cccc(/C=C/C(=O)c2cc(Br)ccc(=O)c2O)c1 | ? | ? | . | 14µM
CCCOc1ncnc2c1[nH]c1ccccc12 | - | - | - | ?
CCCCNC(=O)CNC(=O)c1nn(-c2ccc(OC)c(Cl)c2)c(=O)c2ccccc12 | . | - | - | -
COCCN(Cc1cn(C)nc1-c1ccccc1F)C(C)C | - | - | 9.3µM | -
CN1CCN(C2CCN(c3ccc(Nc4nnc(Cl)c(Nc5ccccc5S(C)(=O)=O)n4)c(OC(CF)CF)c3)CC2)CC1 | . | - | . | 11µM
O=[n+]1cc(-c2ccccc2)n([O-])c2c1CCCCC2 | - | - | 15µM | -
COc1ccc(N/N=C(/C)c2cnnc(-c3ccccc3)n2)cc1 | ? | - | 0.37µM | -
COc1ccc(/C=N/n2cc(-c3ccccc3)nc2N)cc1 | ? | - | 10.4µM | -
CN(C)S(=O)(=O)c1ccc(Cl)c(NC(=O)CSc2nc3ccccc3c(=O)n2CCCN2CCOCC2)c1 | ? | - | 10µM | ?
Cc1ccc(S(=O)(=O)Nc2ccc(S(=O)(=O)N3CCOCC3)cc2)cc1[N+](=O)[O-] | - | - | ? | -
CC12CCC3C(CC=C4CC(O)CCC43C)C1C/C(=C\N1CCCC1)C2=O (stereo unspecified) | - | . | - | .
O=C(O)C1C2C=CC3(CN(c4cccc(C(F)(F)F)c4)C(=O)C13)O2 (stereo unspecified) | - | - | 10µM | -
COCCn1c(N)c(N(Cc2ccccc2)C(=O)COc2ccc(F)cc2Cl)c(=O)[nH]c1=O | - | - | - | -
COc1ccc(Br)cc1CNC(=O)C1CCCN(S(=O)(=O)N2CCC(C)CC2)C1 (stereo unspecified) | . | - | . | .
Cc1cccc(NC(=O)CN2CCN(C(=O)CN3C(=O)NC4(CC(C)CC(C)(C)C4)C3=O)CC2)c1C (stereo unspecified) | . | - | . | ?
Cc1cc2nc(CCN(C(=S)NCC3CCCO3)C3CCCC3)[nH]c2cc1C (stereo unspecified) | - | - | ? | 11µM
SMILES | Pf growth 48h | AMA1 RON2 block | Pf growth 96h | HCV inh
CC(C)CC(NC(=O)c1cccs1)c1nnc(SCc2ccc(Cl)c(Cl)c2)n1C (stereo unspecified) | 12µM | - | ? | ?
Cc1cccc(C)c1OCc1nc2ccccc2c(=O)n1/N=C/c1c[nH]c2ccccc12 | ? | - | - | ?
Cc1nc2ccc(NC(=O)c3ccc(C)c(S(=O)(=O)N4CCOCC4)c3)cc2s1 | ? | - | ? | 10µM
CC1(C)SC(=S)N(/N=C/c2ccc(O)cc2)C1N(O)C(=O)Nc1ccc([N+](=O)[O-])cc1 (stereo unspecified) | ? | - | ? | ?
CCOC(=O)Oc1c(OC)cc(C(=O)O[C@H]2C[C@H]3CN4CCc5c([nH]c6cc(OC)ccc56)[C@@H]4C[C@H]3[C@@H](C(=O)OC)[C@@H]2OC)cc1OC | 1.6µM | . | 1.3µM | .
CC1CCCCN1CCCNc1ccc(C(CC(N)=O)NC(=O)Cc2cccc3ccccc23)cc1[N+](=O)[O-] (stereo unspecified) | ? | - | 2.1µM | -

Screening data: PubChem BioAssay, National Center for Advancing Translational Sciences (NCATS)
